# Experimental data published in article PMC7862700, “An all-to-all approach to the identification of sequence-specific readers for epigenetic DNA modifications on cytosine”.
# Assays:
# Assay in all cases: DAPPL (digital affinity profiling via proximity ligation, sequencing); 10 mM Tris-HCl pH 7.5, 50 mM NaCl, 1 mM DTT, 4% glycerol, room temperature, 30 min; GST-TFs on glutathione beads, 16-mer random dsDNA library, 0.1% formaldehyde crosslink after washing; high values mean tight binding
# FEV = molecular target: T1, FEV (Homo sapiens, UniProt Q99581 1-238); details: protein: recombinant; tags: N-terminal GST; dsDNA, one strand shown
# T1 sequence: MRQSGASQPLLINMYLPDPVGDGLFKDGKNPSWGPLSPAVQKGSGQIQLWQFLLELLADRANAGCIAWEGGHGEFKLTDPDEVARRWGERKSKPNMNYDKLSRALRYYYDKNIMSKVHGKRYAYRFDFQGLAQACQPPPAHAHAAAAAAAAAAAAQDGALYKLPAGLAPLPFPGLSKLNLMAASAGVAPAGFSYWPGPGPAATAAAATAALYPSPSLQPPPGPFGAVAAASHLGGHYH
# In short: (§1)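 Human transcription factors were made in yeast as GST fusions, captured on glutathione beads and barcoded with DNA. With a tag-only sample included, the pool was incubated with 200 nmole of a random double-stranded 16-mer DNA library in Tris/NaCl/DTT/glycerol buffer at room temperature for 30 min, then crosslinked with 0.1% formaldehyde after washing, ligated by proximity, amplified and sequenced. For binding signal, each hexamer's read frequency for a factor is divided by its frequency for the tag-only sample.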
# ETV5 = ETV5 (Homo sapiens, UniProt P41161 1-510); details: protein: recombinant; tags: N-terminal GST; dsDNA, one strand shown
# In short: as §1
# HSF1 = HSF1 (Homo sapiens, UniProt Q00613 1-529); details: protein: recombinant; tags: N-terminal GST; chain copies: 3; dsDNA, one strand shown
# In short: as §1
# SPIC = molecular target: T2, SPIC (Homo sapiens, UniProt Q8N5J4 1-248); details: protein: recombinant; tags: N-terminal GST; dsDNA, one strand shown
# T2 sequence: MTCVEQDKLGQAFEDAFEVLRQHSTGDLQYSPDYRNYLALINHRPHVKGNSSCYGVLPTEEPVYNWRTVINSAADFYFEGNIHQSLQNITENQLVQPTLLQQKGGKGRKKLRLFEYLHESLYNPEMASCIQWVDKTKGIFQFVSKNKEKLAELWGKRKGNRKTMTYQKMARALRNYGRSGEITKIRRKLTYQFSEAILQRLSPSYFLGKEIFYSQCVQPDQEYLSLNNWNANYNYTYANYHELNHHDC
# In short: as §1
# ELF4 = ELF4 (Homo sapiens, UniProt Q99607 1-663); details: protein: recombinant; tags: N-terminal GST; dsDNA, one strand shown
# In short: as §1
# ELK4 = molecular target: T3, ELK4 (Homo sapiens, UniProt P28324-2 1-405); details: protein: recombinant; tags: N-terminal GST; dsDNA, one strand shown
# T3 sequence: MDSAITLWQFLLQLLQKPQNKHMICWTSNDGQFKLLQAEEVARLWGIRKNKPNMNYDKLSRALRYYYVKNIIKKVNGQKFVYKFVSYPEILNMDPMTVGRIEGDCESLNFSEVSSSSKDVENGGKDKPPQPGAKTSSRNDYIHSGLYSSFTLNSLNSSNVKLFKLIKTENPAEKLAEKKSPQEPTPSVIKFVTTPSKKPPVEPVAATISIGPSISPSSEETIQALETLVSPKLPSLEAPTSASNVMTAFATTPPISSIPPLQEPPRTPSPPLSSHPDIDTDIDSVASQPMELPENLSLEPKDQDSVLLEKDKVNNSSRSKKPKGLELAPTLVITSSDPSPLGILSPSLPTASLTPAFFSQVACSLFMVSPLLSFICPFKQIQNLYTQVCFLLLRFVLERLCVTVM
# In short: as §1
# ETV2 = molecular target: T4, ETV2 (Homo sapiens, UniProt O00321 1-342); details: protein: recombinant; tags: N-terminal GST; dsDNA, one strand shown
# T4 sequence: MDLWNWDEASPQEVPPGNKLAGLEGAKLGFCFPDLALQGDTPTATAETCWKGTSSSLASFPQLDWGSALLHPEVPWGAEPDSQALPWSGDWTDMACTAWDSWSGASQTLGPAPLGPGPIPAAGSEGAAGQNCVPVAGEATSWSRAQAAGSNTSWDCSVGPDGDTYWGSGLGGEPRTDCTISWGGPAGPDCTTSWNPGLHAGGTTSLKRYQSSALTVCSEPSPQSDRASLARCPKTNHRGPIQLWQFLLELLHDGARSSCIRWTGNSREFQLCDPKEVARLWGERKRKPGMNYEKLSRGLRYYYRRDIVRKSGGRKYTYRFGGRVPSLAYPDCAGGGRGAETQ
# In short: as §1
# ELF3 = molecular target: T5, ELF3 (Homo sapiens, UniProt P78545 1-371); details: protein: recombinant; tags: N-terminal GST; dsDNA, one strand shown
# T5 sequence: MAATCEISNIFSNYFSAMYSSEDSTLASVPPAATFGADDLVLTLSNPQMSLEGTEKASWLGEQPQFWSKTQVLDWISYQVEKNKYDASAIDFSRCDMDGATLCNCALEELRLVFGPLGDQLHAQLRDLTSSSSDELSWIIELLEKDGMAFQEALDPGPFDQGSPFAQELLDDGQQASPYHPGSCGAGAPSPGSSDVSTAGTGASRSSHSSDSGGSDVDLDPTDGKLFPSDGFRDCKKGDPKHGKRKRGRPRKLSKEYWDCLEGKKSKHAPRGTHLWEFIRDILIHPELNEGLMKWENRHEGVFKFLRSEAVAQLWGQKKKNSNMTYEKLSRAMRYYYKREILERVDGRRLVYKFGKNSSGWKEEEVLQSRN
# In short: as §1
# CRX = CRX (Homo sapiens, UniProt O43186 1-299); details: protein: recombinant; tags: N-terminal GST; dsDNA, one strand shown
# In short: as §1
# ETV1 = ETV1 (Homo sapiens, UniProt P50549 1-477); details: protein: recombinant; tags: N-terminal GST; dsDNA, one strand shown
# In short: as §1
# ERF = molecular target: T6, ERF (Homo sapiens, UniProt P50548 1-548); details: protein: recombinant; tags: N-terminal GST; dsDNA, one strand shown
# T6 sequence: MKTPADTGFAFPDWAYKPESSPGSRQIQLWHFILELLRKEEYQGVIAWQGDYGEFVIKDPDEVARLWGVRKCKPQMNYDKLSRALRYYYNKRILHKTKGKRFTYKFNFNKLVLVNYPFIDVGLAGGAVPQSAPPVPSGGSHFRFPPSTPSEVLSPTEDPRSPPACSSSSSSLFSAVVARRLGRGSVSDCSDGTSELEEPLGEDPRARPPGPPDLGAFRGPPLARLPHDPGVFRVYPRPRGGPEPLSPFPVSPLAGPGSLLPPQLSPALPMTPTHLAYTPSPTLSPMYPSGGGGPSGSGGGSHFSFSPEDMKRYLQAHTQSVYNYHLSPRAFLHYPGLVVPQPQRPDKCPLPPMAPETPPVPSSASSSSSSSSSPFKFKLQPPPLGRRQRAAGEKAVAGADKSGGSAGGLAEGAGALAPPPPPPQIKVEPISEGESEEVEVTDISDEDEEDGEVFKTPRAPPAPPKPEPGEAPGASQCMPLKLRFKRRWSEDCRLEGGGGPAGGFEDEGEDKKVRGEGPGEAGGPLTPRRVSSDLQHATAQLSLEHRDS
# In short: as §1
# ETV3L = molecular target: T7, ETV3L (Homo sapiens, UniProt Q6ZN32 1-361); details: protein: recombinant; tags: N-terminal GST; dsDNA, one strand shown
# T7 sequence: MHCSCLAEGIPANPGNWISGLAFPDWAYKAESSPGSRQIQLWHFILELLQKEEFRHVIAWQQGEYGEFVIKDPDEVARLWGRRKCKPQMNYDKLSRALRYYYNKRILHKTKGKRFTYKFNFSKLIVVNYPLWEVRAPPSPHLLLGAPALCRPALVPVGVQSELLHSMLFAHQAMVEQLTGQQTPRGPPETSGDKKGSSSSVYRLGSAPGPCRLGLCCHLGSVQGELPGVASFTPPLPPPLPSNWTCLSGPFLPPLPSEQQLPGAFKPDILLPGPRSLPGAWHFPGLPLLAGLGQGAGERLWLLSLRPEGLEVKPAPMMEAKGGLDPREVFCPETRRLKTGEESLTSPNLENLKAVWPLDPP
# In short: as §1
# ETS2 = molecular target: T8, ETS2 (Homo sapiens, UniProt P15036 1-469); details: protein: recombinant; tags: N-terminal GST; dsDNA, one strand shown
# T8 sequence: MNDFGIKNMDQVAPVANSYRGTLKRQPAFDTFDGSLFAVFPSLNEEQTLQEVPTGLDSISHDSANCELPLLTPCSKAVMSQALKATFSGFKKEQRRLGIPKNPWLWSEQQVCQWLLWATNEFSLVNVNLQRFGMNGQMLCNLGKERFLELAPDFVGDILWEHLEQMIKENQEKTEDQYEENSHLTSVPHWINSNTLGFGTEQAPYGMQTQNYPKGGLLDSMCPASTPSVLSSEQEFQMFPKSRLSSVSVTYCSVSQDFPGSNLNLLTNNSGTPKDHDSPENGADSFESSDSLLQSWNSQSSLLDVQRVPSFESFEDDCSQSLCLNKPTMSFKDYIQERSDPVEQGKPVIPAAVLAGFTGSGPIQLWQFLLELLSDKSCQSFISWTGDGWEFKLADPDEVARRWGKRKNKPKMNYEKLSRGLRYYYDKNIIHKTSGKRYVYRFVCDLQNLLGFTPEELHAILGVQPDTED
# In short: as §1
# SPDEF = molecular target: T9, SPDEF (Homo sapiens, UniProt O95238 1-335); details: protein: recombinant; tags: N-terminal GST; dsDNA, one strand shown
# T9 sequence: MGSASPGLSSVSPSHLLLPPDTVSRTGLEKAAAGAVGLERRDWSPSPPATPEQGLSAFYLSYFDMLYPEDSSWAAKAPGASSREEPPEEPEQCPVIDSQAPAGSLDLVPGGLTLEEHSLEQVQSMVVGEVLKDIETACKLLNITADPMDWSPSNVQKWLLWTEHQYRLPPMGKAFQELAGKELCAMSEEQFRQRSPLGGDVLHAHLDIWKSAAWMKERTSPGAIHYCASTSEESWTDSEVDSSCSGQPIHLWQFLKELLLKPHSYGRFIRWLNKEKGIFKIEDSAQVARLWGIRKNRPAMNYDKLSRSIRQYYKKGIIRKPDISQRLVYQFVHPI
# In short: as §1
# ETV7 = molecular target: T10, ETV7 (Homo sapiens, UniProt Q9Y603 1-341); details: protein: recombinant; tags: N-terminal GST; dsDNA, one strand shown
# T10 sequence: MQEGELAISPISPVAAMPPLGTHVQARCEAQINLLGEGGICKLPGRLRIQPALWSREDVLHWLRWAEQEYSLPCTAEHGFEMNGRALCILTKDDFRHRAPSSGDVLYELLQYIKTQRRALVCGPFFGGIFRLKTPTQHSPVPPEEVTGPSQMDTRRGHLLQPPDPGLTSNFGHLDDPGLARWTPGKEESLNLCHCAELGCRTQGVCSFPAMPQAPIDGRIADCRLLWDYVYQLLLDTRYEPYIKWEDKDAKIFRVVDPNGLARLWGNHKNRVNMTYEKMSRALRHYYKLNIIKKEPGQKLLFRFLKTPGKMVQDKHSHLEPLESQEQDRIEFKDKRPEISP
# In short: as §1
# ELF5 = molecular target: T11, ELF5 (Homo sapiens, UniProt Q9UKW6-2 1-255); details: protein: recombinant; tags: N-terminal GST; dsDNA, one strand shown
# T11 sequence: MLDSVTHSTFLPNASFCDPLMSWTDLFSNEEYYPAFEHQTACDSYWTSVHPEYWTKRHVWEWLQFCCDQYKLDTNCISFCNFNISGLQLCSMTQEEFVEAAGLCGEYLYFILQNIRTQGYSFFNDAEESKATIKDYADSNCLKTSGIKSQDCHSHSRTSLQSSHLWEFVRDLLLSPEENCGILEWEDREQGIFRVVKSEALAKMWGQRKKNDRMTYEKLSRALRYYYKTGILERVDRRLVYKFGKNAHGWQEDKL
# In short: as §1
# ETV3 = molecular target: T12, ETV3 (Homo sapiens, UniProt P41162-2 1-143); details: protein: recombinant; tags: N-terminal GST; dsDNA, one strand shown
# T12 sequence: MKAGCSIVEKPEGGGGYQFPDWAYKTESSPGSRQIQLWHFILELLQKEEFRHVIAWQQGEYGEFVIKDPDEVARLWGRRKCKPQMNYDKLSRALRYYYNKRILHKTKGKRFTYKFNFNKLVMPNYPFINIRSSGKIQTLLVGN
# In short: as §1
# ETV6 = ETV6 (Homo sapiens, UniProt P41212 1-452); details: protein: recombinant; tags: N-terminal GST; dsDNA, one strand shown
# In short: as §1
# Chain of HSF1 (Q00613 whole entry): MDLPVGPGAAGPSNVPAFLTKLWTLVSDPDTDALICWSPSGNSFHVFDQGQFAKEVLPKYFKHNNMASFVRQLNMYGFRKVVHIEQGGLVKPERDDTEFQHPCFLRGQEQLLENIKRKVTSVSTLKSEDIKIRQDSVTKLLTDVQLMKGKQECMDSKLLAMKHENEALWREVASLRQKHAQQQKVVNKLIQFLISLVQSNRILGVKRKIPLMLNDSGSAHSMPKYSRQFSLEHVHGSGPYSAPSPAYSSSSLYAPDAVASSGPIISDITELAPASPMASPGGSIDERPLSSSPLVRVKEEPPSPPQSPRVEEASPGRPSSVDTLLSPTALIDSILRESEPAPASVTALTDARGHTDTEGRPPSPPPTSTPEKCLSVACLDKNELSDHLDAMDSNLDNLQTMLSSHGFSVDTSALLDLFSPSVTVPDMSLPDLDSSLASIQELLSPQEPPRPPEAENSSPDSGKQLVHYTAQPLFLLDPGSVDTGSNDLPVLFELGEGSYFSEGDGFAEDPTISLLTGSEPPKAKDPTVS
# Chain of ETV6 (P41212 whole entry): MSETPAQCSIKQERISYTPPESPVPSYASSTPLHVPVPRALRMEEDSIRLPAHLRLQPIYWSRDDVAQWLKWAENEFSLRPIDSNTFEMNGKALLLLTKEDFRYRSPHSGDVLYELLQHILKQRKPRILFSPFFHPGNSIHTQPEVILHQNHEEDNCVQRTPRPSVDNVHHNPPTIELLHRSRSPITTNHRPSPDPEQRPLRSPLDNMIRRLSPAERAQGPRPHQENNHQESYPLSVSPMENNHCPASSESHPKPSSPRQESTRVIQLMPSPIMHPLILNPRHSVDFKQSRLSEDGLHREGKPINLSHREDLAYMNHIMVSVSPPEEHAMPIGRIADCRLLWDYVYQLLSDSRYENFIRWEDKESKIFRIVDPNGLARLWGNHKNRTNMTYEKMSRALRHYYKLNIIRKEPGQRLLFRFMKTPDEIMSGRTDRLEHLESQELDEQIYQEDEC
# Chain of ETV1 (P50549 whole entry): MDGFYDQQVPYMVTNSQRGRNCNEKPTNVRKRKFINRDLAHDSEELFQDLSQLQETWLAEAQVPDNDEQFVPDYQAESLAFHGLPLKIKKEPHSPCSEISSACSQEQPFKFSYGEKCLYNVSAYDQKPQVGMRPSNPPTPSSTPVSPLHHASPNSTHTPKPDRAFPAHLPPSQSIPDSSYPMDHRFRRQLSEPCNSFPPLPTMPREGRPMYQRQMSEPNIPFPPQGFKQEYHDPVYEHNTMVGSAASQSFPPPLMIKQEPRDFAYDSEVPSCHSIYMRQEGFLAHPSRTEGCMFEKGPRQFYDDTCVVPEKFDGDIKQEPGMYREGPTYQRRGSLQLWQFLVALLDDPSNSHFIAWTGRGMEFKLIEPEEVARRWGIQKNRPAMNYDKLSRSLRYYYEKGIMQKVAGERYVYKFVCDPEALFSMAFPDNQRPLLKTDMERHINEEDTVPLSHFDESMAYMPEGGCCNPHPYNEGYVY
# Chain of CRX (O43186 whole entry): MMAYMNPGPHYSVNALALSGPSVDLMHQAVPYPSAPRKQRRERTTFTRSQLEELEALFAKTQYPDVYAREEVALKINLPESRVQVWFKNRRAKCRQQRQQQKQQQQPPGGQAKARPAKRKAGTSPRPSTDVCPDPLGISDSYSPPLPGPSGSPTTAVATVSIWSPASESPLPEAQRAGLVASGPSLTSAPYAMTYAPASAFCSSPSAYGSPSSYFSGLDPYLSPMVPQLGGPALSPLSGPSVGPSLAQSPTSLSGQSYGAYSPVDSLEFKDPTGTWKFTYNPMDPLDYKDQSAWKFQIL
# Chain of ETV5 (P41161 whole entry): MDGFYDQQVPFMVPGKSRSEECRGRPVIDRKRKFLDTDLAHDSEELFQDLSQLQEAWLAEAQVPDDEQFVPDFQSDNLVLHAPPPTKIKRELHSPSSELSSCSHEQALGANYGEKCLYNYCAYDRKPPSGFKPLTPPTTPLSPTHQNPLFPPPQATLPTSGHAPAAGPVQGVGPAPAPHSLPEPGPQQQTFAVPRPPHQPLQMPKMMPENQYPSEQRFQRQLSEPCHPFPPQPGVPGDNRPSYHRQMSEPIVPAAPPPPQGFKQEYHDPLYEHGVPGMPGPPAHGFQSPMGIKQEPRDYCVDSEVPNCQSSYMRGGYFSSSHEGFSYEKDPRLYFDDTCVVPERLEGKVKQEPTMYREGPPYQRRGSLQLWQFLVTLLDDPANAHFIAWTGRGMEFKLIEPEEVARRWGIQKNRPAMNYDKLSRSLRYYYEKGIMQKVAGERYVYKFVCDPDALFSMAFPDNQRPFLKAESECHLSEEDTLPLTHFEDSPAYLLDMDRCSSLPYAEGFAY
# Chain of ELF4 (Q99607 whole entry): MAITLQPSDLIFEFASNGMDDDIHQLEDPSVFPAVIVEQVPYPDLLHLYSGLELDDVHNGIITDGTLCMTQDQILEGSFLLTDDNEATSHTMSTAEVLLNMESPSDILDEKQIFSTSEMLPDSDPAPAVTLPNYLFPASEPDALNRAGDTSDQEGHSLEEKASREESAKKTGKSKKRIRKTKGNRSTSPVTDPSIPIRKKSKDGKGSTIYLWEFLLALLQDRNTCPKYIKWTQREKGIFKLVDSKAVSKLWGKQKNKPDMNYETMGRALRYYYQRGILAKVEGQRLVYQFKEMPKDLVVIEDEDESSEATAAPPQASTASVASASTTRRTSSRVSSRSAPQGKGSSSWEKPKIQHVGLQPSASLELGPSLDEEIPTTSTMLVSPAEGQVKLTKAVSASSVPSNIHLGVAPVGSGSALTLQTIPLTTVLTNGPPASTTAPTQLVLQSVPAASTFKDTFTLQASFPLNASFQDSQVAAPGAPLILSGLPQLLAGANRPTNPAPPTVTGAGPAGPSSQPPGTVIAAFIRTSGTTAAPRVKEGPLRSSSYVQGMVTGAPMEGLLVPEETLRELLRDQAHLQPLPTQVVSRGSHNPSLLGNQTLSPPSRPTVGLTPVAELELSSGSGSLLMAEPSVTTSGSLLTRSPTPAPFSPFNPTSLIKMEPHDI
sequence,measurement,setting,value
GTTATT,binding signal,FEV,"1.08 fold enrichment (6-mer frequency, TF over GST control)"
same,binding signal,ETV5,"1.26 fold enrichment (6-mer frequency, TF over GST control)"
same,binding signal,HSF1,"1.19 fold enrichment (6-mer frequency, TF over GST control)"
same,binding signal,SPIC,"1.29 fold enrichment (6-mer frequency, TF over GST control)"
same,binding signal,ELF4,"1.16 fold enrichment (6-mer frequency, TF over GST control)"
same,binding signal,ELK4,"1.17 fold enrichment (6-mer frequency, TF over GST control)"
same,binding signal,ETV2,"1.27 fold enrichment (6-mer frequency, TF over GST control)"
same,binding signal,ELF3,"1.22 fold enrichment (6-mer frequency, TF over GST control)"
same,binding signal,CRX,"1.32 fold enrichment (6-mer frequency, TF over GST control)"
same,binding signal,ETV1,"1.12 fold enrichment (6-mer frequency, TF over GST control)"
same,binding signal,ERF,"1.12 fold enrichment (6-mer frequency, TF over GST control)"
same,binding signal,ETV3L,"1.13 fold enrichment (6-mer frequency, TF over GST control)"
same,binding signal,ETS2,"1.14 fold enrichment (6-mer frequency, TF over GST control)"
same,binding signal,SPDEF,"1.04 fold enrichment (6-mer frequency, TF over GST control)"
same,binding signal,ETV7,"1.29 fold enrichment (6-mer frequency, TF over GST control)"
same,binding signal,ELF5,"1.21 fold enrichment (6-mer frequency, TF over GST control)"
same,binding signal,ETV3,"1.2 fold enrichment (6-mer frequency, TF over GST control)"
same,binding signal,ETV6,"1.2 fold enrichment (6-mer frequency, TF over GST control)"
